HEK293 tox: kills HEK 293 cells; HEK 293 viability, ATP luminescence (CellTiter-Glo), 48-72 h; Potency, µM (highest dose often 115 µM), without a hit: top-dose activity change, negative = cytotoxicity, actives largely listed as inhibitors; 94,000 compounds, 6.6% hits; AID 1345083; further: nearly all actives have a fitted effect of over 60% in size
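CellTiter-Glo luminescence (cellular ATP) was read after 48 or 72 hr of compound exposure at 37 degree Celsius. Cells were HEK 293 plated at 250 cells/well.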
NIH3T3 tox: cytotoxic compounds in NIH 3T3 cells | NIH 3T3 viability, CellTiter-Glo ATP luminescence, 48-72 h | Potency, µM (doses to about 96.7 µM), for inactives: top-dose activity change, negative = cytotoxicity, hits mostly inhibitors | 94,000 compounds, 4.3% hits; further: nearly all actives have a fitted effect of over 55% in size
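ATP-dependent luminescence (CellTiter-Glo) served as the viability signal for NIH 3T3 cells treated with compound for 48 or 72 hr at 37 °C.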
FLuc inh: Photinus pyralis luciferase inhibition; P08659; purified P. pyralis luciferase, luminescence, biochemical; Potency, µM (doses to about 115 µM), most hits filed as inhibitors; 76,000 compounds, 2.5% hits; further: nearly all actives have a fitted effect of over 65% in size
Target sequence (P08659 whole entry, looked up): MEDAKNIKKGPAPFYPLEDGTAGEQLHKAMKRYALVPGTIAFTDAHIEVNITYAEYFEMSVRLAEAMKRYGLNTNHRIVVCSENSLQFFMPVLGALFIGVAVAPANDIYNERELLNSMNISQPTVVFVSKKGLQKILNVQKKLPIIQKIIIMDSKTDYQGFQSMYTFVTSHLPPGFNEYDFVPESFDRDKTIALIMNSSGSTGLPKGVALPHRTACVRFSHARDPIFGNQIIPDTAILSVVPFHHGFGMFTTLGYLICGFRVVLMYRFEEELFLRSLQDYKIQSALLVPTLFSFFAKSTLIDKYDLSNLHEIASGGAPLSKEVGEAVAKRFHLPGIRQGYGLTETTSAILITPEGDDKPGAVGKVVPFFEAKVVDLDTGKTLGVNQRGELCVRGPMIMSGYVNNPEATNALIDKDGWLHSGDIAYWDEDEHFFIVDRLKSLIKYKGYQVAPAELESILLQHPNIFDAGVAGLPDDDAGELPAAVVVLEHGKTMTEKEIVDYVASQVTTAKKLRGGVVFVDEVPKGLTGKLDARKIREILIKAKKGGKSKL
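FLuc 10nM, D-luciferin 10uM, ATP 10uM, Mg acetate 10mM, Tris acetate pH 7.5, Tween/BSA; cpd qHTS; enzyme added last; CCD luminescence.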
hNpr1 antagonist: antagonists of human natriuretic peptide receptor Npr1; P16066; HEK293 hNpr1 GloSensor cGMP, ANP-stimulated luminescence; Potency, µM (doses to about 46.3 µM), for the others: top-dose activity change, negative = inhibition, most hits filed as inhibitors; 76,000 compounds, 1.6% hits; calls by dose curve; further: nearly all actives have a fitted effect of over 60% in size
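Compound pre-incubated 30 min at room temperature on GloSensor-loaded HEK293 cells stably carrying hNpr1 and the pGS-40F cGMP biosensor. Stimulation uses hNppA at 0.1 nM final; luminescence is taken at baseline and 20 min post-agonist.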
* hit, by the source's call; i = inactive; u = inconclusive; x = not tested or not shown; ! = not active in a repeat; [ ] = dose if it differs, or a comment. Compounds with a hit are over-represented: about 11% of the library has one in this group of screens. Unless noted, the call rests on the fitted dose curve; in most records, active means well fitted curve in the direction sought with a large enough effect; inconclusive means small, poorly fitted or top-dose-only effect, or another doubt; inactive means no such curve, though single readings can be large; an effect the other way counts as inactive or inconclusive. On the % scale 0 is the no-effect control and ±100 the full control effect; potency means the concentration at half of the fitted maximal effect.

SMILES	HEK293 tox	NIH3T3 tox	FLuc inh	hNpr1 antagonist
CCC(=O)N1CCc2ccc(C(=O)NC3CC3)cc21	-5%	4%	i	2%
CNC(=O)CN1C(=O)CN(C(=O)c2ccc(F)cc2)CCC(OC)c2ccccc21 (stereo not given)	-22%	u	x	x
COCCNC(=O)c1nc(-c2ccc(Cl)cc2)c2ccccn12	u	79µM*	i	-1%[70.6 µM]
CCc1cc(N(C)Cc2noc(C3CC3)n2)n2nc(C)c(C)c2n1	u	u	i	-3%
COc1cccc(-c2ccc(C(=O)NCCNC(=O)Cc3ccc(F)cc3)cc2)c1	89µM*	u	x	x
CCCC(=O)NC1CCN(c2ccnc3ccnn23)C1 (stereo not given)	u	-36%[138 µM]	x	x
Cc1oc2c(c1C(=O)NC1CCCC1)CN(Cc1ccc(F)cc1)CC2	u	-34%	i	-19%
Cn1ncc2c(C(=O)NCCc3cccc(F)c3)cc(-c3ccccc3C(F)(F)F)nc21	40µM*	u	x	x
CCN1CCN(C(=O)c2cc(-c3ccccc3C(F)(F)F)nc3c2cnn3C)CC1	i	-8%	x	x
CCCN1C(=O)CCc2cc(NC(=O)CCOC)ccc21	2%	i	i	0%
Nc1ncccc1CN1CCCC12CCN(c1ccc(C(F)(F)F)cn1)CC2	u	u	i	-25%
COc1ccc(-c2nc(C3CC3)nc3c2CN(C(=O)c2ccccc2F)CC3)cc1	-10%	28µM*	x	x
CS(=O)(=O)NCCc1ccc(CC2CCN(C(=O)CC3CCCC3)CC2)cc1	u	40µM*	x	x
O=C1NC(=NC2CCCC2)C2(CCCN(Cc3ccccc3)C2)N1c1cc(F)cc(F)c1 (stereo not given)	-9%	2%	x	x
N#Cc1cccc(-c2c(C(=O)NC3CCCCCC3)nc3sccn23)c1	i	-6%	x	x
C=CCOc1c(OC)ccc2c1CN(CC1CC1)C(=O)CCN2CC(O)COC(C)(C)C (stereo not given)	u	-33%	x	x
CCOC(=O)C[C@@H]1C[C@@H](C(C)C)[C@H](CNS(=O)(=O)c2ccccc2)C=C1C	63µM*	u	i	u
COCCCN(CCC(=O)NCCc1ccccc1)C(=O)c1cc(C)oc1C	u	u	i	-2%
COc1cc(OC)cc(C(=O)N2CCN(c3cc(-c4cccs4)[nH]n3)CC2)c1	u	u	i	-17%
O=C1c2c(nc(COc3cccc(Cl)c3)n2Cc2ccccc2)NCCN1CCOc1ccccc1	u	18µM*	i	-17%
Fc1ccccc1-c1cc2c(ccn2Cc2ccncc2)c(N2CCOCC2)n1	89µM*	35µM*	i	-1%[70.6 µM]
COCCS(=O)(=O)c1ncc(CN2CC[C@@H]3CCCC[C@H]3C2)n1Cc1ccccc1	45µM*	u	i	-4%
Cc1nn(-c2ccccc2)c2c1C(C1CC1)N(C1CCN(Cc3ccsc3)CC1)C2=O (stereo not given)	-10%	-19%	x	x
OC[C@@H]1CN(C2CCC2)C[C@H]1c1nc(-c2ccncc2)no1	-15%	-3%	45µM*	2%
Cc1ccc(-n2c(C3CCN(C(=O)c4nn(C)c5ccccc45)CC3)n[nH]c2=O)cc1	-2%	8.9µM*	i	0%
SMILES	HEK293 tox	NIH3T3 tox	FLuc inh	hNpr1 antagonist
Cc1ccccc1C(=O)N(C)C1CCCc2ccccc21 (stereo not given)	89µM*	u	i	4%[70.6 µM]
O=C(Nc1ccc2c(N3CCCCC3)ncnc2c1)c1ccc(F)cc1	u	28µM*	u	-19%
CNc1nccc(N2CCC(CC(=O)NC3CCN(Cc4ccccc4)CC3)CC2)n1	u	35µM*	i	-13%
CC(C)N1C(=O)CO[C@H]2CCN(Cc3ccncc3Cl)CC[C@@H]21	u	u	i	-24%[70.6 µM]
CCC[C@H]1CN(C(=O)c2cccc(N3CCOCC3)c2)C[C@@H]1N	-6%	-22%	i	2%
CN(C)c1nccnc1OC1CCN(C(=O)c2ccn[nH]2)C1 (stereo not given)	0%	i	25µM*	-7%
Cc1ccc(-c2cn3cc(C(=O)NC4CCCCC4)nc3s2)cc1	-18%	-18%	x	x
CC(C)N1CC(C(=O)NCc2ccc(F)cc2)NC1=O (stereo not given)	-26%[172 µM]	-27%[138 µM]	x	x
CNC(=O)CCn1ncc2cc(OCc3ccccc3-c3cc(F)ccc3OC)ccc21	79µM*	u	40µM*	-19%[70.6 µM]
CC1=C[C@@H](CNC(=O)COCC(=O)O)[C@H](C(C)C)C[C@H]1Cc1nc2ccccc2n1C	-6%[172 µM]	-29%[174 µM]	i	-16%[70.6 µM]
Clc1ccccc1C1(c2ccnc(NCCc3ccncc3)n2)CCNCC1	u	u	i	-1%
O=C1NC2(CCCN(C(=O)c3ccccc3F)C2)COc2ccccc21 (stereo not given)	35µM*	u	i	13µM*
CCn1nc(-c2ccc3c(c2)OCO3)nc1N(C)C	-4%	0%	u	10%
O=C(N[C@H]1[C@H](O)[C@H](O)C[C@@H]1c1ccc(C(F)(F)F)cc1)c1ccc2c(c1)OCCO2	u	100µM*	u	0%[70.6 µM]
COc1ccc(-c2ccnc3nc(-c4cccs4)nn23)cc1OC	u	7.1µM*	i	-2%
Cc1noc(C)c1-c1cc(-c2cccc(O)c2)cn2cncc12	u	25µM*	i	-2%[70.6 µM]
Cc1nn2c(c1-c1ccccc1OCc1ccccc1)N(C(=O)C1CCC1)CCC2	40µM*	u	i	1%[70.6 µM]
O=C(Cc1ccc2c(c1)OCO2)N1CCOCC2(CN(Cc3ccccc3)C2)C1	u	u	i	1%[70.6 µM]
CN1C(=O)[C@H]2CN(Cc3ccc(C#N)cc3)C[C@H]2C1=O	8%	i	i	-1%
COc1ccc(-c2cc(N3CCCN(C(=O)Cc4c[nH]c5ccccc45)CC3)n[nH]2)cc1	u	u	i	-23%
Cn1ccc2c(C(=O)NCCc3cnc[nH]3)nc(-c3cccc(CO)c3)cc21	u	u	i	-9%[70.6 µM]
CSCCNC(=O)C1CCCN1c1nccc(Nc2ccc(C)cc2)n1 (stereo not given)	79µM*	-7%	x	x
Cn1nc(C2CC2)cc1NC(=O)c1ccccc1	-32%[172 µM]	-22%[138 µM]	x	x
CCc1noc([C@@H]2CC(F)(F)CN2C(=O)c2ccoc2C)n1	u	-9%	35µM*	-4%
O=C(c1ccccn1)N1CCCC2(CNc3ncccc3[S+](=O)([O-])N2)C1 (stereo not given)	-19%	-3%	x	x
O=C1CCCCCN1C1CCN(Cc2ccccc2C(F)(F)F)CC1	79µM*	u	i	-7%[70.6 µM]
Cc1nc(CCNC(=O)c2ccc(C(F)(F)F)cc2)no1	1%	-11%	i	-1%

High-throughput results from PubChem.
